# NSD2 HMT inh = blocks human histone methyltransferase NSD2. NSD2 peptide methylation, AlphaScreen, 120 min. AID 743445. inhibition, % at 12.5 µM. 0.54% of 310,000 active; in the data active = inhibition above about 50%
# CaV13 FRET inh = Disruptors of the CACNA1D IQ motif to Ca2+-dependent inactivation inhibitor domain association, primary screening, Förster resonance energy transfer in intact living …. 0.098% of 340,000 active. HEK cells, CFP/YFP FRET ICDI-IQ, plate reader, 10 min; percent FRET-ratio fall versus neutral wells. inhibition, % at 12.3 µM;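 active = mean replicate inhibition of at least 30% and at least 1% of replicates passing that level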
# ATG4B inh = ATG4B (human) cysteine protease inhibition; Q9Y4P1; ATG4B cleavage of LC3-PLA2, NBD-HPC fluorescence, 1 h; inhibition, % at 8.33 µM; 0.51% of 340,000 active; AID 504462; in the data active = inhibition above about 40%
# DSG3 Ab inh = human desmoglein-3 autoantibody binding inhibition; P32926; DSG3-coupled beads, scFv-anti-DSG3-GFP binding, flow cytometry; active compounds read low; binding (percent of control), % at 10 µM; 0.48% of 310,000 active;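 active = binding more than 3 SD below its plate's average and above zero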;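 note: hits lower antibody fragment binding to DSG3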
# Vif imaging = HIV Vif inhibition | HEK293T cells, Vif self-association by quenched fluorescence, imaging, 24 h | inhibition, % at 7.49 µM | 0.35% of 340,000 active; in the data active = inhibition above about 50%, passing the limit was not always enough
# Glyco luc inh = N-linked glycosylation inhibition. reporter increase, % at 12.5 µM. AID 588692. 0.23% of 360,000 active. D54 ERlucT glycosylation luciferase reporter, 24 h; percent of 100 nM tunicamycin response;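 active = mean luciferase reporter signal, scaled so untreated is 0 and the glycosylation-blocking control 100, at or above a set limit in every replicate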;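 note: luciferase carries N-glycosylation sites so blocking glycosylation raises the light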
# Numbers stand for hits; – = inactive; · = not tested or not shown; + = active, no number; ! = not active in a repeat. A selection: hits, their analogues and other compounds. The true share with any hit is near 1.9%.
SMILES,NSD2 HMT inh,CaV13 FRET inh,ATG4B inh,DSG3 Ab inh,Vif imaging,Glyco luc inh
Cc1nn(-c2ccccc2)c(N)c1Sc1cccc([N+](=O)[O-])c1,–,–,–,–,–,–
O=C(Cn1c(=O)oc2cc(S(=O)(=O)N3CCCCC3)ccc21)N1CCc2ccccc21,·,–,–,–,53,–
O=C(c1ccccc1)c1ccc(O)cc1O,·,–,–,–,–,–
CC(C)N(C(=O)COC(=O)[C@@H]1CC(O)CN1S(=O)(=O)c1ccccc1[N+](=O)[O-])C(C)C (stereo partly drawn),–,–,–,–,·,–
COc1cc2nc(NC(=O)c3ccccc3)sc(=O)c2cc1OC,–,–,–,–,–,41
O=c1c2c3c(sc2nc(NCCO)n1CCc1ccccc1)CCCCC3,–,–,–,–,–,–
CCOC(=O)CN(C(=O)CSc1nnc(-c2ccncc2)n1CCCN(C)C)c1ccccc1,–,–,–,·,–,–
CCOc1ccc(N2CC(C(=O)Nc3ccccn3)CC2=O)cc1 (stereo not drawn),–,–,–,–,–,–
COc1ccccc1-c1nc(S(=O)(=O)c2ccc(Cl)cc2)c(N(C)C)o1,–,–,–,–,53,–
COc1cc(-c2nc3cnccn3c2Nc2ccc(C)cc2)ccc1O,–,–,–,–,·,26
CCOC(=O)CN1C(=O)/C(=C/c2ccccc2Br)Oc2ccccc21,–,–,–,-3.0,–,–
CCCN1CCc2c(sc(NC(=O)C3CCN(S(=O)(=O)c4cccs4)CC3)c2C(N)=O)C1,–,33.8,–,–,–,–
CCC(C)N(C(=O)Cn1nc(Cc2ccncc2)c2ccccc2c1=O)C(C)CC (stereo not drawn),–,·,·,·,·,·
COc1cc(C2=NOC(C(=O)Nc3ccc(C(C)=O)cc3)C2)cc(OC)c1OC (stereo not drawn),–,–,–,79,–,–
COc1ccc(-n2cnnc2SCc2cnc(-c3ccccc3)s2)cc1,–,–,–,·,–,–
O=S(=O)([N-]c1nc2ccccc2nc1-n1cc[n+](Cc2ccccc2)c1)c1ccccc1,–,–,–,–,–,40.1
COc1ccc(C2=NOC(C(=O)Nc3cccc(O)c3)C2)cc1 (stereo not drawn),–,–,–,82,–,–
CCS(=O)(=O)c1ccc2oc(Nc3ccccc3Br)nc2c1,–,–,–,–,–,–
CCc1ccc(CNC(=O)Cc2ccc(NC(=O)C3=C(C)OCCS3)cc2)cc1,–,–,–,–,–,30.9
COc1ccc(-n2c(SCC(=O)Nc3nccs3)nnc2-c2ccc(Cl)cc2)cc1,–,–,–,-1.0,–,–
CCOC(=O)c1c(NC(=O)COC(=O)CCCOc2ccc(OC)cc2)sc(C(=O)NC)c1C,–,–,–,–,–,–
CN(C)c1ccc(C(=S)N2CCN(C(=S)Nc3ccccc3)CC2)cc1,–,–,–,–,–,–
COC(=O)c1c(O)cc(C(C)(C)C)n(-c2ccccc2)c1=O,–,–,–,–,–,–
O=C(OCn1ncc(Cl)c(Cl)c1=O)c1ccc(C(F)(F)F)cc1,–,–,–,–,–,30.8
COc1ccc(-c2csc3ncnc(N4CCN(S(=O)(=O)c5ccc(C)cc5)CC4)c23)cc1,–,–,–,69,·,–
SMILES,NSD2 HMT inh,CaV13 FRET inh,ATG4B inh,DSG3 Ab inh,Vif imaging,Glyco luc inh
COc1ccc(NC2=C(C)C(=O)CC2)cc1,–,–,–,–,–,32
CC[C@H](C)C(=O)O[C@H]1CCC=C2C=C[C@H](C)[C@H](CC[C@@H]3C[C@@H](O)CC(=O)O3)[C@H]21,·,–,–,–,–,54
CCOC(=O)c1[nH]c(C)c(C(=O)Nc2cc(Cl)ccc2C)c1C,–,–,–,–,–,29
O=C(COC(=O)/C=C/c1cccc(F)c1)Nc1ncccn1,–,–,–,83,–,–
Cc1nc2ccc(NC(=O)CCS(=O)(=O)c3ccc(Cl)cc3)cc2s1,–,–,–,-174,–,–
COc1ccc(C(=O)c2[nH]c(N)c(C(=O)NCCc3c[nH]c4ccccc34)c2-c2ccc(C(F)(F)F)cc2)cc1,·,–,·,·,·,·
Cc1ccc(NC(=O)CCCCCC2NC(=O)NC2C)cc1 (stereo not drawn),136,–,–,–,–,–
C[C@@H]1CCCCCCCCC(=O)OCCN[C@H](C)CCCCCCCCC(=O)OCCN[C@H](C)CCCCCCCCC(=O)OCCN1,·,·,–,–,·,–
COC(=O)CCC(=O)OC1(C)C(=O)C=C2C=C(c3ccsc3)OC=C2C1=O (stereo not drawn),·,·,–,43,–,–
O=C(Nc1cc(Cl)ccc1Cl)P(=O)(O)c1ccccc1,–,–,–,–,57,–
C=C[C@@]1(C)CC(=O)[C@]2(O)[C@@]3(C)[C@@H](O)CCC(C)(C)[C@@H]3[C@H](OC(C)=O)[C@H](O)[C@@]2(C)O1,·,·,–,–,82,–
CC(C)CN(C(=O)COC(=O)CSc1ccccc1)c1c(N)n(Cc2ccccc2)c(=O)[nH]c1=O,–,–,–,–,50.3,–
COc1ccc(C(=O)N2CCCCC2c2cc(C(=O)NCc3ccccc3)no2)cc1 (stereo not drawn),·,–,·,·,–,–
COc1ccc(CCNC(=O)c2ccccc2C(=O)NCCc2ccc(OC)cc2)cc1,–,–,–,–,–,–
COc1cccc(C(=O)NCCCNC(=O)c2cccnc2)c1,–,–,–,–,87,–
Cc1cc(Cl)ccc1NC(=S)NCCC(c1ccccc1)c1ccccc1,–,–,–,·,–,–
CC[C@H](C)C(=O)O[C@H]1C[C@@H](C)C=C2C=C[C@H](C)[C@H](CC[C@@H]3C[C@@H](O)CC(=O)O3)[C@H]21,·,–,–,–,–,69!
CS(=O)(=O)Nc1ccc(C(=O)Nc2ccccc2C(=O)NCc2ccco2)cc1,–,·,–,–,–,–
O=C(Nc1ccc(F)cc1)c1ccc(S(=O)(=O)N2CCOCC2)o1,–,–,–,–,53.4,–
CCc1nc2c(OCc3ccc(Cl)cc3)cccn2c1N(C)C(=O)c1cccs1,–,–,·,·,–,–
CC(=O)Nc1ccc(C(=O)N/N=C/c2ccccc2OCc2ccccc2)cc1,–,–,–,–,–,41
Cc1nc(SCC(=O)NCCc2ccccc2)n[nH]1,·,–,–,–,–,–
Cc1ccc(C)n1Cc1ccc(C(=O)O)cc1,·,·,–,68,–,–
O=C(CN1CCN(c2ccccc2O)CC1)Nc1cc([N+](=O)[O-])ccc1Cl,·,–,–,–,–,–
Cc1ccccc1NC(=O)CCCC(=O)c1ccccc1,–,–,–,–,–,–
SMILES,NSD2 HMT inh,CaV13 FRET inh,ATG4B inh,DSG3 Ab inh,Vif imaging,Glyco luc inh
COc1ccc(OCC(=O)Nc2cc3c(cc2C(=O)O)OCCCO3)cc1,·,–,–,–,51.6,–
CCC(=O)c1ccc(OCC(=O)Nc2ccc3c(c2)OCCO3)cc1,·,–,–,-3.4,–,–
CNC1=C(N(C(C)=O)c2ccc(Br)cc2)C(=O)c2ccccc2C1=O,100.5,–,–,·,–,–
Cc1ccnc(SCC(=O)c2ccc(Br)cc2)c1C#N,–,–,–,·,–,–
Cc1cccc(-c2nnn(Cc3nnc(NC(=O)c4ccccc4)s3)n2)c1,–,–,–,–,73,–
COc1ccc2c(c1)OC[C@H]1[C@H]2N2C(=O)c3cc(C)ccc3NC(=O)[C@@]2(C)[C@H]1c1ccccc1,·,·,–,–,–,39.1

# Compound activity as filed in PubChem.
